Experimental data as given in PubChem BioAssay AID598 (SRMLSC, 2007).
Screen size: about 85,000 compounds; about 5,100 (6%) were called active. The entries come from a sample that favours actives as a whole. Values without a mark were called inactive.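 How the source made its calls: active means viability at or below 40%; inactive means viability above 40%.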

experiment: proliferation blockers of H69AR lung cancer cells, primary screen, cell-based, human, 86K library (AID 598); settings: H69AR lung tumor viability, ATP luminescence, 72 h; at 10 µM; active compounds read low;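 further: multidrug resistant small cell line overexpressing MRP-1 efflux transporter; 100% = mean luminescence of untreated control wells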

SMILES	viability
COC(=O)c1nc2ccccc2s1	86.8%
COc1ccccc1C(=O)n1nc(-c2ccccc2)nc1N	90.3%
Cc1ccc(NC(=O)N2CCC(c3nc4c(nnn4Cc4c(F)cccc4Cl)c(=O)[nH]3)CC2)cc1	67.6%
CCOC(=O)C1=C(CSc2nccn2C)NC(=O)NC1c1ccc(OC)cc1 (centres undefined)	82.8%
Cc1cccc2cc(C#N)c(N3CCCC3)nc12	100%
Cc1cc(C)c2cc(CN(Cc3nnnn3Cc3ccc(F)cc3)C3CCCC3)c(=O)[nH]c2c1	64.6%
COc1ccc2c(c1)cc1n2CCN=C1NN	90.8%
Cc1ccc(-n2c(SCC(=O)NCc3ccc4c(c3)OCO4)nnc2-c2cccnc2)c(C)c1	35.1% (active)
COc1cc2c(cc1OC)C(c1ccc(C)o1)CC(=O)N2 (centres undefined)	85.8%
COc1ccc(OC)c(Nc2nc(-c3ccc(O)c(O)c3)cs2)c1	30.8% (active)
Cc1ccc(-n2cc3ccc([N+](=O)[O-])cc3n2)cc1	76.8%
CCS(=O)(=O)Nc1ccc(C2=NN(S(=O)(=O)c3ccc(F)cc3)C(c3ccco3)C2)cc1 (centres undefined)	81.9%
NC(=O)c1sc2nc3c(c(-c4ccccc4)c2c1N)CCC3	73.2%
COc1ccc(-c2cc(C(F)(F)F)nc(S(C)(=O)=O)n2)cc1OC	1.78% (active)
O=C(NC1CCC(O)CC1)c1ccc(S(=O)(=O)NCc2ccco2)cc1 (centres undefined)	96.7%
c1ccc2c(c1)C(=NC1CCCCC1)NC2=NC1CCCCC1	15.9% (active)
O=c1c2ccccc2nc(N/N=C/c2ccccc2)n1O	46.3%
O=C(CC12CC3CC(CC(C3)C1)C2)Nc1ccc2c(c1)COC2=O	90.9%
Cc1ccc(S(=O)(=O)N2CCN(S(=O)(=O)N3CCOCC3)CC2)cc1	93.1%
O=C(Cn1cnc2c(nnn2Cc2ccc(F)cc2)c1=O)NCc1ccc2c(c1)OCO2	95.8%
O=C(CSc1nnnn1-c1ccccc1)NCc1ccco1	80%
Cc1noc(C)c1S(=O)(=O)N(CC(=O)Nc1ccc2c(c1)OCCO2)c1ccc(C(C)C)cc1	56.8%
COc1cc(OC)nc(NC(=O)CCl)n1	98.7%
C/C(=N\NC(=O)c1nc(C)cc(C)n1)c1ccccc1	99.7%
CC1CCN(S(=O)(=O)c2ccc(S(=O)(=O)NCc3ccco3)cc2)CC1	75.4%

SMILES	viability
COc1ccc2c(c1)CCc1c(C(=O)N3CCc4ccccc4C3)noc1-2	94.9%
O=C(COC(=O)c1ccc(Oc2ccccc2)cc1)Nc1nnc(-c2ccccc2)o1	58.7%
Cn1c(=O)c2cn(-c3cccc4ccccc34)cc2n(C)c1=O	47.3%
Cc1ccc(S(=O)(=O)C2(S(=O)(=O)c3ccc(C)cc3)CCCC2)cc1	18.3% (active)
CCOc1ccccc1C(=O)NCCCn1ccnc1	98.9%
CC(Sc1nc2ccccc2c(=O)n1Cc1ccco1)C(=O)c1ccccc1 (centres undefined)	77.2%
Cc1cccc2c1N(CC(=O)OC(C)C)C(=O)C2=O	71.7%
COC(=O)c1ccccc1NC(=O)CN(Cc1ccc(Cl)cc1)S(C)(=O)=O	60.9%
CC(C)NS(=O)(=O)c1ccc(NC(=O)C2CCCCC2)cc1	109%
CCCCNC(=O)C1CCCNC1=O (centres undefined)	98.9%
Cc1cc(C)nc(N2CCN(c3ncnc4c3oc3ccccc34)CC2)n1	103%
CCOC(=O)C1=C(C)N=c2s/c(=C\C(=O)OC)c(=O)n2C1c1ccc(OC)cc1 (centres undefined)	10.6% (active)
O=C(Cn1cnc2c(cnn2-c2ccccc2)c1=O)NCc1ccccc1	30.8% (active)
O=C(NC1CCCCC1)n1c(=O)oc2cc(S(=O)(=O)N3CCCCC3)ccc21	60.7%
COc1ccc(-c2cn(-c3ccc(C)cc3)c(=O)n2CC(=O)Nc2ccc(OC)c(OC)c2)cc1	76.5%
O=C(CN1CCOCC1)Nc1cc(Cl)ccc1Cl	93.4%
O=C(CSc1nnc(-c2cccs2)n1Cc1ccccc1)N1CCc2ccccc2C1	29.9% (active)
COc1ccc(CN(CC(=O)NC2CCCC2)C(=O)CCC(=O)Nc2cc(C)on2)cc1	96.3%
O=C1C2C3C=CC(C4CC34)C2C(=O)N1/N=C/c1ccc(-c2ccccc2[N+](=O)[O-])o1 (centres undefined)	86.5%
COc1ccc(CC(=O)Nc2ccc(-c3nnc(-c4ccccc4)o3)cc2)cc1	58.1%
Cc1ccc(Cn2c(C)nc3c(c2=O)c2nc4ccccc4nc2n3Cc2ccco2)cc1	83.3%
c1ccc2c(NCC3CCCO3)nc(-c3ccncc3)nc2c1 (centres undefined)	35.5% (active)
CCCCCCNCCn1cnc2c(N)ncnc21	105%
COc1cccc2cc(C(=O)N3CCN(C(=O)c4ccccc4)CC3)c(=O)oc12	89.3%
CCOC(=O)N1CCC(Nc2c(NCCCN3CCN(CC)CC3)c(=O)c2=O)CC1	112%

SMILES	viability
COc1ccccc1-c1c(C)nn2c(C)c(C(C)=O)cnc12	89.8%
C=CCn1c(SCC(=O)NCc2ccccc2)nnc1-c1cc(Br)ccc1O	87.8%
O=C1C(Cl)=C(N2CCOCC2)C(=O)N1c1ccccc1	86.6%
Cc1nc2ccccc2c2oc(C(=O)NCC3CCCO3)cc12 (centres undefined)	82.4%
CCOc1cccc(-n2nnnc2-c2ccc(OC)cc2)c1	15.2% (active)
COc1ccc(-c2nnc(SCc3cccnc3)o2)cc1	53.3%
CSc1nc(-c2ccco2)nn1C(=O)CCc1ccccc1	94.3%
CCC(=O)Nc1nc2ccccc2n1Cc1ccccc1C	65.7%
COc1cccc(N=c2oc3c(C)ncc(CO)c3cc2C(N)=O)c1	68%
COC(=O)c1ccccc1Sc1c(/C=N/OCc2ccc(Cl)cc2)c(C(F)(F)F)nn1C	79.2%
O=C1NC(Nc2nc3ccccc3s2)(C(F)(F)F)C(=O)N1C1CCCCC1 (centres undefined)	13.4% (active)
C=C(C)CSc1nc(N)c2c3c(sc2n1)CCC3	92.1%
Cc1ccc(C(CC(=O)O)Nc2nc(N3CCCCC3)nc(N3CCCCC3)n2)cc1 (centres undefined)	108%
CC(=O)c1cccc(NC(=O)N2CCCC2C(=O)NCCc2ccccc2)c1 (centres undefined)	91.7%
CC1=NN(/C(=N\c2nnc(C)s2)Nc2ccccc2)[C@H](c2ccc(C)cc2)S1	56.5%
Cc1ccccc1-n1c(SCC(=O)NCc2cccs2)nnc1-c1ccncc1	89.8%
Cc1ccc2cc(C#N)c(SCC(=O)NCC3CCCO3)nc2c1C (centres undefined)	91.2%
Cc1cc(C)c2c(n1)nn1c(-n3ccnc3)cc(C)nc21	74.5%
COc1ccccc1N1CCN(C(=O)c2cc3c(-c4ccc(Cl)cc4)nn(C)c3s2)CC1	79.4%
CCOC(=O)c1nc(-c2ccc3c(c2)OCO3)[nH]c1C	36% (active)
Cc1ccc(Nc2cc(=O)n(C3CCCCC3)c(=O)[nH]2)cc1C	9.54% (active)
Cc1ccc(OCC(=O)N2CCN(C(=O)c3cccnc3)CC2)cc1	86.2%
COc1ccccc1N1CCN(C(=O)CN(Cc2ccc(Cl)cc2)S(C)(=O)=O)CC1	86.8%
Cc1ccccc1CSCCNC(=O)c1ccc(Cl)c(S(=O)(=O)N2CCOCC2)c1	24.7% (active)
COc1ccc(C(=O)NN(C)c2nc(-c3ccccc3)cc(C)c2S(C)(=O)=O)cc1	85%

SMILES	viability
COC(=O)Nc1nc2ccc(Sc3ccccc3)cc2[nH]1	17.5% (active)
C=CCOC(=O)C1=C(C)NC(SCC(=O)OCC)=C(C#N)C1c1ccc(C)cc1 (centres undefined)	61.6%
CC(C)C(=O)NC(NC(=S)NC1CCS(=O)(=O)C1)C(Cl)(Cl)Cl (centres undefined)	102%
CCn1c(SCC(=O)Nc2nc(C)cs2)nnc1C(C)NC(=O)c1ccccc1 (centres undefined)	88.1%
CCOc1cc(NC(=O)c2cnccn2)c(OCC)cc1NC(=O)c1ccc(C)cc1	110%
C=CCNC(=O)c1cc2nc(C3CC3)cc(C(F)F)n2n1	91.1%
COc1ccc(-c2nnc(SC(C)C#N)o2)cc1 (centres undefined)	86.7%
Oc1c(Cl)cc(Cl)c(Cl)c1Cc1c(O)c(Cl)cc(Cl)c1Cl	13.5% (active)
COc1ccc(S(=O)(=O)N/N=C\c2ccc(OC)c(COc3ccc(C)cc3[N+](=O)[O-])c2)cc1	29.6% (active)
COc1ccc(Nc2nc(=O)[nH]nc2C)cc1	95.5%
O=C(Nc1ccc(Br)cc1)c1cccc(NC(=O)C2C3CC4OC(=O)C2C4C3)c1 (centres undefined)	79.9%
CCOc1ccc(C(O)Cc2nc3ccccc3n2C)cc1 (centres undefined)	96.6%
O=C(Nc1ccon1)c1sc2ccccc2c1Cl	88.1%
O=c1[nH][nH]c(C(F)(F)F)c1C=NCc1ccccc1Cl	81.2%
c1ccc(-c2nc(NCc3ccco3)c3ccccc3n2)cc1	87.9%
CCN1C(=O)/C(=C\N2CCOCC2)SC1=S	86.2%
N=c1c2c3c(sc2nc2n1CCCCC2)CCCC3	84%
Cc1ccc(N(CC(=O)Nc2cccc(N(C)S(C)(=O)=O)c2)S(C)(=O)=O)cc1	85.4%
CC(C)(C)C(=O)c1cnc(Nc2ccccc2)s1	55%
CS(=O)(=O)N(Cc1nc2sc3c(c2c(=O)[nH]1)CCCC3)C1CCCCC1	16.8% (active)
O=C(CCCn1c(SCC(=O)c2ccccc2)nc2ccccc2c1=O)NCC1CCCO1 (centres undefined)	76.5%
Cc1nc(NC(=O)CN(C)S(=O)(=O)c2ccc(Cl)cc2)sc1C	61.4%
Cc1ccc(CN(N=Nc2nonc2N)c2nonc2N)c(C)c1	79.6%
CCOC(=O)N1CCN(CC(=O)Nc2cc(C)nn2-c2nc3ccccc3s2)CC1	4.45% (active)
